This note sets out measurements from PubChem BioAssay (NCI).

The panel holds about 83,000 compounds, 20% with a hit somewhere; the sample as a whole holds those more often.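 Note: values are percent growth. 100 is the growth of untreated cells, values between 100 and 0 indicate rising inhibition; between -100 and 0 indicates cell death.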 Unmarked numbers belong to inactive results. Calls of active or inactive are those of the source. How the source made its calls: active means growth percent below 10; inactive means the rest.

Some test systems named below: NCI-H23 lung; NCI-H226 lung; NCI-H322M lung; HOP-62 NSCLC; NCI-H460 lung; HOP-92 NSCLC; NCI-H522 lung; A549/ATCC NSCLC; 786-0 renal; COLO 205 colon.
Holding throughout (experiment): NCI-60 one-dose screen, 48 h (100 = growth as untreated, 0 = no growth, -100 = all killed)
Common to all, as to details: 10 µM unless noted

Regarding `CCN(CC)CCCC(C)Nc1cnc(C(=O)Nc2cc(C)cc3cccnc23)cn1` (stereo not given), the growth in the test with NCI-H23 lung is 96.3%; in the test on NCI-H226 lung it was 60.4%; in the test on NCI-H322M lung, 84.2%; in the test with HOP-62 NSCLC, 91.2%; in the test with NCI-H460 lung, 79.5%; in the test with HOP-92 NSCLC, 51.4%. The growth with NCI-H522 lung is 96.8%; in the test with A549/ATCC NSCLC, 72.8%; in the test with 786-0 renal it was 88.2%; in the test on COLO 205 colon, 37%.
On to `CCC1CCc2nc3sc(C(=O)Nc4cccc(F)c4)c(N)c3cc2C1` (stereo not given), for which the growth with NCI-H23 lung is 91.7%; in the test with NCI-H226 lung, 85.2%; with NCI-H322M lung, 87.8%; with HOP-62 NSCLC it was 74.1%; with NCI-H460 lung it was 74.5%; with HOP-92 NSCLC it was 61.4%. The growth was 70.1% in the test on NCI-H522 lung, 66.3% in the test on A549/ATCC NSCLC, 83.1% in the test with 786-0 renal and 67.8% in the test on COLO 205 colon.
In the case of `Fc1cc(-c2nnc3sc(-c4ccc(Cl)cc4)nn23)c(Cl)cc1Cl`, the growth in the test with NCI-H23 lung was 91.6%; with NCI-H226 lung, 93.2%; with NCI-H322M lung it was 82.3%; in the test on HOP-62 NSCLC it was 116%; with NCI-H460 lung, 103%; in the test on HOP-92 NSCLC, 74.8%. For the same compound, the growth with NCI-H522 lung was 82.8%; in the test with A549/ATCC NSCLC, 93.8%; with 786-0 renal it was 95.3%; in the test with COLO 205 colon it was 106%.
Turning to `Cc1cc(O)ccc1C1=NN(c2ccc(S(N)(=O)=O)cc2)C(=O)CC1`, the growth in the test with NCI-H23 lung is 64.3%; with NCI-H226 lung, 94.6%; in the test with NCI-H322M lung it was 121%; with HOP-62 NSCLC, 80.2%; in the test with NCI-H460 lung, 12.1%; in the test with HOP-92 NSCLC, 89.7%. For the same compound, the growth was -36.6% (active) with NCI-H522 lung, 43.9% with A549/ATCC NSCLC, 60.4% in the test with 786-0 renal and 55.6% in the test with COLO 205 colon.
Consider `Cc1nc2ccc(Nc3nc(Cl)nc(N4CCOCC4)n3)cc2n1Cc1ccccc1`, for which the growth in the test with NCI-H23 lung was 16.5%; in the test on NCI-H226 lung it was 82.5%; with NCI-H322M lung, 51%; with HOP-62 NSCLC, 50.1%; in the test on NCI-H460 lung it was 91.3%; in the test on HOP-92 NSCLC, 36.1%. Further, the growth is -38.6% (active) in the test on NCI-H522 lung, 92% in the test on A549/ATCC NSCLC, 68.3% in the test on 786-0 renal and 100% with COLO 205 colon.
For `c1ccc2c(Cc3csc4ccccc34)csc2c1`, the growth with NCI-H23 lung is 84.7%; with NCI-H226 lung, 95.1%; in the test on NCI-H322M lung, 87.2%; with HOP-62 NSCLC it was 83.2%; in the test with NCI-H460 lung, 104%; with HOP-92 NSCLC, 77.7%. Further, the growth was 65.3% in the test with NCI-H522 lung, 83% in the test on A549/ATCC NSCLC, 93.8% with 786-0 renal and 83.3% in the test with COLO 205 colon.
In the case of `CCCOC(=O)C1c2cc3c(cc2CC(C)C1C(=O)OCCC)OCO3` (stereo not given), the growth in the test on NCI-H23 lung was 85.8%; in the test with NCI-H226 lung it was 94.1%; with NCI-H322M lung, 80.9%; with HOP-62 NSCLC, 95.3%; in the test with NCI-H460 lung, 103%; in the test with HOP-92 NSCLC, 70.3%. In addition, the growth was 70% in the test with NCI-H522 lung, 92.6% in the test on A549/ATCC NSCLC, 94.5% with 786-0 renal and 121% with COLO 205 colon.
Regarding `N#Cc1c(N)n(C2OC(CO)C(O)C2O)c2ncnc(N)c12` (stereo not given), the growth with NCI-H23 lung is -8.8% (active); in the test on NCI-H226 lung it was 12.1%; in the test on NCI-H322M lung, -27.6% (active); in the test with HOP-62 NSCLC, -12.7% (active); in the test on NCI-H460 lung, 0.304% (active); in the test on HOP-92 NSCLC it was -21.3% (active). The growth was -56.1% (active) with NCI-H522 lung, 1.3% (active) with A549/ATCC NSCLC, -7.63% (active) in the test with 786-0 renal and -32.8% (active) with COLO 205 colon.
For `CC(CN1CCN(C)CC1)CN1c2ccccc2Sc2ccc(C(F)(F)F)cc21` (stereo not given), the growth in the test with NCI-H23 lung was 74.3%; in the test on NCI-H226 lung, 81.8%; in the test on NCI-H322M lung, 80%; in the test with HOP-62 NSCLC it was 85.6%; in the test on NCI-H460 lung, 0.601% (active); in the test on HOP-92 NSCLC, 39.7%. Moreover, the growth in the test with NCI-H522 lung is 43.8%; in the test on A549/ATCC NSCLC, 41.2%; in the test with 786-0 renal, 52.2%; in the test on COLO 205 colon, -68% (active).
Turning to `CCN(CC)Cc1cc(Nc2ccnc3cc(Cl)ccc23)cc(-c2ccc(Cl)cc2)c1O`, the growth was 24% with NCI-H23 lung; 17.6% in the test on NCI-H226 lung; 5.72% (active) with NCI-H322M lung; -46.1% (active) in the test with HOP-62 NSCLC; 3.23% (active) in the test on NCI-H460 lung; -8.91% (active) in the test with HOP-92 NSCLC. The growth in the test with NCI-H522 lung is 35.3%; in the test on A549/ATCC NSCLC it was 20.7%; with 786-0 renal, 55%; with COLO 205 colon it was 55.8%.
For the compound `CCc1ccc(-c2ccc(NC3CCCCCC3)nn2)cc1S(N)(=O)=O`, the growth in the test on NCI-H23 lung is 106%; with NCI-H226 lung, 104%; in the test on NCI-H322M lung, 110%; in the test with HOP-62 NSCLC it was 120%; with NCI-H460 lung, 104%; with HOP-92 NSCLC it was 94.2%. Further, the growth is 87.7% in the test on NCI-H522 lung, 98.2% in the test with A549/ATCC NSCLC, 103% with 786-0 renal and 115% with COLO 205 colon.
`COC(=O)C(CCC(=O)CCl)N1C(=O)c2ccccc2C1=O` (stereo not given): the growth in the test with NCI-H23 lung is 79.1%; with NCI-H226 lung it was 70.1%; with NCI-H322M lung it was 91.7%; with HOP-62 NSCLC it was 79.9%; in the test with NCI-H460 lung it was 90.1%; with HOP-92 NSCLC, 49.7%. For the same compound, the growth was -15.1% (active) with NCI-H522 lung, 104% in the test with A549/ATCC NSCLC, 60.3% with 786-0 renal and 87.8% in the test on COLO 205 colon.
As for `O=Cc1ccc2nc(C(Cl)(Cl)Cl)ccc2c1`, the growth was 92.4% with NCI-H23 lung; 97% with NCI-H226 lung; 91.9% in the test on NCI-H322M lung; 104% in the test on HOP-62 NSCLC; 94.7% in the test on NCI-H460 lung; 91.8% in the test on HOP-92 NSCLC. Besides, the growth in the test on NCI-H522 lung is 94.4%; in the test on A549/ATCC NSCLC it was 108%; in the test on 786-0 renal it was 99%; with COLO 205 colon it was 115%.
Turning to `CCOC(C)(c1ccc(Cl)cc1)C1CCNCC1` (stereo not given), the growth is 101% in the test on NCI-H23 lung; 116% with NCI-H226 lung; 105% in the test with NCI-H322M lung; 93.3% with HOP-62 NSCLC; 70.3% in the test on NCI-H460 lung; 85.2% in the test with HOP-92 NSCLC. Besides, the growth in the test with NCI-H522 lung is 107%; in the test on A549/ATCC NSCLC, 67.9%; with 786-0 renal, 91.9%; in the test on COLO 205 colon it was 118%.
